In PubChem BioAssay (EPA / NIEHS) one finds outcome and AC50 data, which are given here for 28 molecules.

Calls of active or inactive are those of the source. The calls were made as follows: active = hit-call score of the fitted dose curve at least 0.9, where 1 is the maximum; inactive = score below 0.9.

Read-out in the first assay: Plasminogen activator inhibitor-1 (PAI1), SERPINE1 (gene 5054)
In words: BSK_MyoF_PAI1: BioMAP Diversity Plus: MyoF Assay for Plasminogen activator inhibitor-1 (PAI1) Biomarker Activity (AID 2284256).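 As to outcome: PAI-1 protein level measured by ELISA in fibroblast cultures; PAI-1 read 24 h after compound addition.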 The note with it: primary human lung fibroblasts. In a few lines: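 Human lung fibroblasts (MyoF system) were exposed to test chemicals for 24 h, then PAI-1 was quantified by ELISA. Activity was fitted in the positive (signal-gain) direction relative to DMSO vehicle as baseline.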
`C=CC(=O)OCCCCCCCC(C)C`: the result was inactive.

For the molecule `CC(C)CCCCCOC(=O)CS`, the result was inactive.

A word on the AC50: it is the midpoint of the concentration-response curve, whichever way the signal moves. On to `C=CC(=O)OCCCCCCOC(=O)C=C`, for which the AC50 was 34.6 µM (active).

`Oc1ccc(/C=C/c2cc(O)cc(O)c2)cc1`: the result was inactive.

Regarding `CCCCCCOC(=O)CCCCC(=O)OCCCCCC`, the result was inactive.

For the molecule `C=CCCCCCCCCC=O`, the outcome was inactive.

In the case of `Oc1c(Cl)cc(Cl)c(Cl)c1Cl`, the AC50 is 28.3 µM (active).

As to `COC(OC)(C(=O)c1ccccc1)c1ccccc1`, the result was inactive.

For `C=C(C)C(=O)OCCCCCCCCCCCC`, the result was inactive.

Take `Fc1ccc(Br)cc1`: the result was inactive.

With `CC(C)c1cccc(C(C)C)c1N`, the result was inactive.

With `CC=C(C)C(C)=O`, the outcome was inactive.

On to `O=C1CCCCCCCCCCC1`, for which the result was inactive.

Regarding `O=C(Cl)c1c(Cl)c(Cl)c(C(=O)Cl)c(Cl)c1Cl`, the result was inactive.

Regarding `CCCCCCCCC(CO)CCCCCC` (configuration not stated), the outcome was inactive.

Turning to `c1ccc2sc(SSN3CCOCC3)nc2c1`, the AC50 was 29.8 µM (active).

For the molecule `O=C1CCCCCCCCCCCN1`, the outcome was inactive.

Regarding `Clc1cc(Cl)c(Cl)c(Cl)c1Cl`, the AC50 was 31.9 µM (active).

Consider `CC1=CC=C(C(C)C)CC1`, for which the result was inactive.

Regarding `O=C(Oc1ccccc1)c1ccccc1C(=O)Oc1ccccc1`, the outcome was inactive.

Consider `CCCCCCCO`, for which the result was inactive.

`CCCCCC1=CCCC1=O`: the result was inactive.

`Cc1c(O)cccc1O`: the outcome was inactive.

With `CCOC(=O)C1=NOC(c2ccccc2)(c2ccccc2)C1`, the result was inactive.

On to `CCCCCCC=O`, for which the result was inactive.

Regarding `CCN1CN(CC)CN(CC)C1`, the outcome was inactive.

Consider `CC/C=C\C/C=C\C/C=C\CCCCCCCC(=O)OC`, for which the AC50 was 13.7 µM (active).

As for `CC=C(C)C=CC=C(C)C`, the AC50 was 0.016 µM (active).

Read-out in another assay: Interleukin-8 (IL8), CXCL8 (gene 3576)
Kind of assay: BSK_MyoF_IL8: BioMAP Diversity Plus: MyoF Assay for Interleukin-8 (IL8) Biomarker Activity (AID 2284261). The following applies: primary human lung fibroblasts. In a few lines:
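IL-8 quantified by ELISA after 24 h compound exposure of primary human lung fibroblasts. SRB staining of parallel cultures flagged cytotoxicity; DMSO served as baseline.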
`C=CC(=O)OCCCCCCCC(C)C`: the result was inactive.

`CC(C)CCCCCOC(=O)CS`: the result was inactive.

For `C=CC(=O)OCCCCCCOC(=O)C=C`, the result was inactive.

As for `Oc1ccc(/C=C/c2cc(O)cc(O)c2)cc1`, the result was inactive.

Take `CCCCCCOC(=O)CCCCC(=O)OCCCCCC`: the result was inactive.

Regarding `C=CCCCCCCCCC=O`, the outcome was inactive.

As for `Oc1c(Cl)cc(Cl)c(Cl)c1Cl`, the outcome was inactive.

Turning to `COC(OC)(C(=O)c1ccccc1)c1ccccc1`, the outcome was inactive.

In the case of `C=C(C)C(=O)OCCCCCCCCCCCC`, the result was inactive.

For `Fc1ccc(Br)cc1`, the result was inactive.

For the molecule `CC(C)c1cccc(C(C)C)c1N`, the result was inactive.

Regarding `CC=C(C)C(C)=O`, the result was inactive.

Turning to `O=C1CCCCCCCCCCC1`, the result was inactive.

Consider `O=C(Cl)c1c(Cl)c(Cl)c(C(=O)Cl)c(Cl)c1Cl`, for which the result was inactive.

For the molecule `CCCCCCCCC(CO)CCCCCC` (configuration not stated), the result was inactive.

For `c1ccc2sc(SSN3CCOCC3)nc2c1`, the outcome was inactive.

`O=C1CCCCCCCCCCCN1`: the outcome was inactive.

Consider `Clc1cc(Cl)c(Cl)c(Cl)c1Cl`, for which the outcome was inactive.

Take `CC1=CC=C(C(C)C)CC1`: the outcome was inactive.

For the molecule `O=C(Oc1ccccc1)c1ccccc1C(=O)Oc1ccccc1`, the result was inactive.

Take `CCCCCCCO`: the outcome was inactive.

`CCCCCC1=CCCC1=O`: the result was inactive.

Turning to `Cc1c(O)cccc1O`, the result was inactive.

With `CCOC(=O)C1=NOC(c2ccccc2)(c2ccccc2)C1`, the result was inactive.

Consider `CCCCCCC=O`, for which the outcome was inactive.

With `CCN1CN(CC)CN(CC)C1`, the result was inactive.

As for `CC/C=C\C/C=C\C/C=C\CCCCCCCC(=O)OC`, the AC50 is 20 µM (active).

In the case of `CC=C(C)C=CC=C(C)C`, the outcome was inactive.

Read-out in a further assay: Decorin, DCN (gene 1634)
Kind of assay: BSK_MyoF_Decorin: BioMAP Diversity Plus: MyoF Assay for Decorin Biomarker Activity (AID 2284265). The following applies: primary human lung fibroblasts. In a few lines: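 Decorin protein was quantified by ELISA 24 h after chemical addition to primary human lung fibroblasts and analysed as increase over DMSO. Cytotoxicity was tracked in parallel cultures by SRB total-protein staining read at 560 nm.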
Turning to `C=CC(=O)OCCCCCCCC(C)C`, the result was inactive.

With `CC(C)CCCCCOC(=O)CS`, the outcome was inactive.

In the case of `C=CC(=O)OCCCCCCOC(=O)C=C`, the outcome was inactive.

As for `Oc1ccc(/C=C/c2cc(O)cc(O)c2)cc1`, the outcome was inactive.

For `CCCCCCOC(=O)CCCCC(=O)OCCCCCC`, the result was inactive.

Consider `C=CCCCCCCCCC=O`, for which the result was inactive.

Turning to `Oc1c(Cl)cc(Cl)c(Cl)c1Cl`, the AC50 is 37.4 µM (active).

Regarding `COC(OC)(C(=O)c1ccccc1)c1ccccc1`, the result was inactive.

Consider `C=C(C)C(=O)OCCCCCCCCCCCC`, for which the outcome was inactive.

With `Fc1ccc(Br)cc1`, the outcome was inactive.

`CC(C)c1cccc(C(C)C)c1N`: the outcome was inactive.

For the molecule `CC=C(C)C(C)=O`, the outcome was inactive.

Consider `O=C1CCCCCCCCCCC1`, for which the outcome was inactive.

Consider `O=C(Cl)c1c(Cl)c(Cl)c(C(=O)Cl)c(Cl)c1Cl`, for which the outcome was inactive.

Take `CCCCCCCCC(CO)CCCCCC` (configuration not stated): the outcome was inactive.

Regarding `c1ccc2sc(SSN3CCOCC3)nc2c1`, the result was inactive.

Consider `O=C1CCCCCCCCCCCN1`, for which the outcome was inactive.

For the molecule `Clc1cc(Cl)c(Cl)c(Cl)c1Cl`, the outcome was inactive.

On to `CC1=CC=C(C(C)C)CC1`, for which the outcome was inactive.

With `O=C(Oc1ccccc1)c1ccccc1C(=O)Oc1ccccc1`, the outcome was inactive.

On to `CCCCCCCO`, for which the result was inactive.

On to `CCCCCC1=CCCC1=O`, for which the outcome was inactive.

Turning to `Cc1c(O)cccc1O`, the result was inactive.

In the case of `CCOC(=O)C1=NOC(c2ccccc2)(c2ccccc2)C1`, the outcome was inactive.

Consider `CCCCCCC=O`, for which the result was inactive.

Consider `CCN1CN(CC)CN(CC)C1`, for which the outcome was inactive.

Take `CC/C=C\C/C=C\C/C=C\CCCCCCCC(=O)OC`: the result was inactive.

As for `CC=C(C)C=CC=C(C)C`, the outcome was inactive.

Read-out in a further assay: not listed separately
Kind of assay: BSK_MyoF_SRB: Viability Assessment in the BioMAP Diversity Plus: MyoF Assay (AID 2284267).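 Also: total protein by SRB absorbance in parallel cultures as cytotoxicity measure; cells assessed 24 h after compound addition.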 The note with it: primary human lung fibroblasts. In outline:
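Human lung fibroblasts, 24 h after chemical dosing; total protein measured by 0.1% sulforhodamine B staining after 10% TCA fixation, read at 560 nm, fitted relative to DMSO baseline.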
Consider `C=CC(=O)OCCCCCCCC(C)C`, for which the result was inactive.

Take `CC(C)CCCCCOC(=O)CS`: the result was inactive.

With `C=CC(=O)OCCCCCCOC(=O)C=C`, the AC50 is 20 µM (active).

With `Oc1ccc(/C=C/c2cc(O)cc(O)c2)cc1`, the result was inactive.

Take `CCCCCCOC(=O)CCCCC(=O)OCCCCCC`: the result was inactive.

With `C=CCCCCCCCCC=O`, the result was inactive.

Take `Oc1c(Cl)cc(Cl)c(Cl)c1Cl`: the AC50 was 26.6 µM (active).

As for `COC(OC)(C(=O)c1ccccc1)c1ccccc1`, the outcome was inactive.

On to `C=C(C)C(=O)OCCCCCCCCCCCC`, for which the outcome was inactive.

In the case of `Fc1ccc(Br)cc1`, the result was inactive.

In the case of `CC(C)c1cccc(C(C)C)c1N`, the result was inactive.

As for `CC=C(C)C(C)=O`, the result was inactive.

Consider `O=C1CCCCCCCCCCC1`, for which the outcome was inactive.

Consider `O=C(Cl)c1c(Cl)c(Cl)c(C(=O)Cl)c(Cl)c1Cl`, for which the outcome was inactive.

`CCCCCCCCC(CO)CCCCCC` (configuration not stated): the result was inactive.

In the case of `c1ccc2sc(SSN3CCOCC3)nc2c1`, the AC50 is 31.5 µM (active).

As for `O=C1CCCCCCCCCCCN1`, the outcome was inactive.

For `Clc1cc(Cl)c(Cl)c(Cl)c1Cl`, the AC50 was 20 µM (active).

Regarding `CC1=CC=C(C(C)C)CC1`, the result was inactive.

As for `O=C(Oc1ccccc1)c1ccccc1C(=O)Oc1ccccc1`, the result was inactive.

Take `CCCCCCCO`: the result was inactive.

Consider `CCCCCC1=CCCC1=O`, for which the result was inactive.

In the case of `Cc1c(O)cccc1O`, the outcome was inactive.

For `CCOC(=O)C1=NOC(c2ccccc2)(c2ccccc2)C1`, the outcome was inactive.

For the molecule `CCCCCCC=O`, the outcome was inactive.

As to `CCN1CN(CC)CN(CC)C1`, the result was inactive.

Consider `CC/C=C\C/C=C\C/C=C\CCCCCCCC(=O)OC`, for which the AC50 was 10.4 µM (active).

In the case of `CC=C(C)C=CC=C(C)C`, the outcome was inactive.
